# Values joined by “and” are separate entries in the source; they are usually repeats but may differ in a detail not shown here. Identical values can stand only once. Counter-ions that a name gives are not always drawn.
# Tests used:
# Experiment in all cases: cell viability relative to vehicle control; higher = less cytotoxic
# Settings in all cases: 10 µM
# [1] = test system: K562
# In short: (§1)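 Mutant clones made by CRISPR editing and their isogenic wild-type counterparts, from four leukaemia lines, were exposed to a single 10 µM dose of each library compound for 48 h. The supernatant was then removed and CellTiter-Glo luminescence was read. Viability was reported as percent of the on-plate vehicle control.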
# [2] = test system: MARIMO
# In short: as §1
# [3] = test system: MOLM14
# In short: as §1
# [4] = test system: OCI-AML2
# In short: as §1
SMILES,cell viability ([1]; SRSF2 genotype: SRSF2 P95H/wt),cell viability ([1]; SRSF2 genotype: SRSF2 wt/wt),cell viability ([2]; SRSF2 genotype: SRSF2 P95H/wt),cell viability ([2]; SRSF2 genotype: SRSF2 wt/wt),cell viability ([3]; SRSF2 genotype: SRSF2 P95H/wt),cell viability ([3]; SRSF2 genotype: SRSF2 wt/wt),cell viability ([4]; SRSF2 genotype: P95H/wt),cell viability ([4]; SRSF2 genotype: wt/wt)
CC[C@H]1OC(=O)C[C@@H](O)[C@H](C)[C@@H](O[C@@H]2O[C@H](C)[C@@H](O)[C@H](N(C)C)[C@H]2O)[C@@H](CCN2C[C@H](C)C[C@H](C)C2)C[C@@H](C)C(=O)/C=C/C(C)=C/[C@@H]1CO[C@@H]1O[C@H](C)[C@@H](O)[C@@H](OC)[C@H]1OC [Tilmicosin],96.5% and 94.4%,99.4%,95.6%,106%,98.5%,103%,93.3%,105%
COc1ccc(-n2c(C)c([N+](=O)[O-])c3ccc(O)cc32)cc1,97.5% and 95.4%,94%,99.2%,108%,93.6%,98.2%,73.1%,80.2%
CN(C)CCOC(c1ccccc1)c1ccccc1 [Diphenhydramine HCl (Benadryl)],91.2% and 88.2%,85.9%,76.8%,91.7%,88.3%,85.8%,87.8%,92.3%
CCCCC(CC)COC(=O)C=Cc1ccc(OC)cc1 (centres undefined) [Octinoxate],106% and 102%,103%,96.9%,109%,99.5%,108%,90.2%,93.4%
Clc1cccc(-c2nnnn2Cc2cccnc2)c1Cl,103% and 112%,106%,102%,101%,101%,108%,108%,116%
C=C1CC[C@@H]2[C@](C)(CO)[C@H](O)CC[C@@]2(C)[C@@H]1C/C=C1/C(=O)OC[C@H]1O [Andrographolide],64.7% and 47.9%,59.5%,20.5%,19.6%,11.1%,6.73%,23.4%,22.4%
Cc1ccc(-n2[nH]c(C)c(N=Nc3cccc(-c4cccc(C(=O)O)c4)c3O)c2=O)cc1C [Eltrombopag],77.1% and 80.1%,74.4%,62.2%,71.6%,77%,74.6%,68.8%,70.1%
COC(=O)c1c2c(c3ccccc3c1O)OC(C)(C)C=C2 [Rubimaillin],86.1% and 90%,79.6%,20%,39.7%,2.68%,3.56%,28.1%,41.4%
CCCCCC(O)C=CC1C(O)CC(=O)C1CCCCCCC(=O)O (centres undefined) [Alprostadil(Caverject)],69.3% and 64.4%,84.2%,82.4%,73.2%,50.1%,22.4%,80.3%,62.1%
Clc1ccc(CCC(Cn2ccnc2)Sc2c(Cl)cccc2Cl)cc1 (centres undefined) [Butoconazole nitrate],74.1% and 80.8%,75.7%,75.8%,83.9%,79.7%,75.7%,71.5%,69.6%
O=C(Nc1cccnc1)N1CCC(Cc2cccc(Oc3ccc(C(F)(F)F)cn3)c2)CC1,42% and 43.6%,44.4%,43.6%,35.1%,51.2%,28.9%,38.3%,27.1%
COc1cccc(OC)c1C(=O)OCc1cc(O)ccc1O[C@@H]1O[C@H](CO)[C@@H](O)[C@H](O)[C@H]1O [Curculigoside],101% and 106%,106%,110%,104%,105%,105%,115%,109%
CC(=CCNc1ncnc2c1ncn2C1OC(CO)C(O)C1O)CO (stereo not drawn) [trans-Zeatin-riboside],107% and 105%,108%,99.7%,110%,104%,105%,116%,117%
COc1cc2c(=O)c3c(O)c([C@@H]4O[C@H](CO[C@@H]5OC[C@](O)(CO)[C@H]5O)[C@@H](O)[C@H](O)[C@H]4O)c(O)cc3oc2cc1O [Polygalaxanthone III],99.2% and 105%,98%,100%,98.8%,101%,98.4%,105%,97.3%
COCCOc1nc(-c2ccc(Cl)c(Cl)c2)n(-c2ccc(NC(=O)CCl)cc2)n1 [MI-2 (MALT1 inhibitor)],16% and 8.54%,6.61%,0.5%,0.7%,0.48%,0.53%,0.42%,0.46%
COC(=O)[C@H](Cc1ccccc1)NC(=O)[C@@H](N)CC(=O)O [Aspartame],101% and 92.2%,91.6%,102%,101%,98.8%,97.1%,93.6%,92.1%
CC(C)Cn1cnc2c(N)nc3ccccc3c21 [Imiquimod],80.9% and 85.2%,77.2%,78.5%,92.4%,78.1%,84.8%,85.9%,85.4%
CCN(CC)C(=O)C1(c2ccccc2)CC1CN (centres undefined) [Milnacipran HCl],96.3% and 102%,96.8%,99.6%,106%,102%,105%,106%,108%
CC1=C(/C=C/C(C)=C/C=C/C(C)=C/C=C/C=C(C)/C=C/C=C(C)/C=C/C2=C(C)C(=O)[C@@H](O)CC2(C)C)C(C)(C)C[C@H](O)C1=O [Astaxanthin],104%,106%,98.3%,96.9%,102%,101%,89.8%,99.8%

SMILES,cell viability ([1]; SRSF2 genotype: SRSF2 P95H/wt),cell viability ([1]; SRSF2 genotype: SRSF2 wt/wt),cell viability ([2]; SRSF2 genotype: SRSF2 P95H/wt),cell viability ([2]; SRSF2 genotype: SRSF2 wt/wt),cell viability ([3]; SRSF2 genotype: SRSF2 P95H/wt),cell viability ([3]; SRSF2 genotype: SRSF2 wt/wt),cell viability ([4]; SRSF2 genotype: P95H/wt),cell viability ([4]; SRSF2 genotype: wt/wt)
COc1ccc(C[C@H](N)C(=O)N[C@H]2[C@@H](O)[C@H](n3cnc4c(N(C)C)ncnc43)O[C@@H]2CO)cc1 [Puromycin 2HCl],1.95% and 1.45%,1.55%,1.69%,0.77%,0.25%,0.31%,0.26%,0.49%
CC1(C)O[C@@H]2C[C@H]3[C@@H]4CCC5=CC(=O)C=C[C@]5(C)[C@@]4(F)[C@@H](O)C[C@]3(C)[C@]2(C(=O)CO)O1 [Triamcinolone Acetonide],101% and 100%,102%,107%,97.1%,100%,95.3%,114%,115%
CCCCCCCCCCCCN1CCCCCC1=O [Laurocapram],82.4% and 87.5%,93.1%,80.5%,86.3%,80.8%,90.8%,70.4%,73.7%
COc1ccc(C2=N[C@@H](c3ccc(Cl)cc3)[C@@H](c3ccc(Cl)cc3)N2C(=O)N2CCNC(=O)C2)c(OC(C)C)c1 [Nutlin-3],91.4% and 99.4%,89.2%,87.4%,93.3%,0.14%,1.06%,9.37%,32.1%
COC(=O)[C@]12CCC(C)(C)C[C@H]1[C@H]1C(=O)C=C3[C@@]4(C)C=C(C#N)C(=O)C(C)(C)[C@@H]4CC[C@@]3(C)[C@]1(C)CC2 [Bardoxolone Methyl],2.03% and 0.75%,1.02%,0.23%,0.28%,0.15%,0.13%,0.19%,0.13%
COC(=O)CC[C@H](NC(=O)[C@H](CC(=O)OC)NC(=O)OCc1ccccc1)C(=O)N[C@H](C(=O)N[C@@H](CC(=O)OC)C(=O)CF)C(C)C,101% and 95.3%,93.7%,99.4%,104%,100%,97.3%,98.4%,103%
Cc1ccc(-c2csc(NC(=O)c3ccccc3)n2)c(C)c1,80.3% and 83.3%,81.5%,76.2%,81%,94.1%,92.7%,63.8%,66.8%
CC[C@H]1OC(=O)[C@H](C)[C@@H](O[C@H]2C[C@@](C)(OC)[C@@H](O)[C@H](C)O2)[C@H](C)[C@@H](O[C@@H]2O[C@H](C)C[C@H](N(C)C)[C@H]2O)[C@](C)(O)C[C@@H](C)[C@@H]2N[C@@H](COCCOC)O[C@H]([C@H]2C)[C@]1(C)O [Dirithromycin],98.3% and 98%,98.5%,97.1%,109%,98.7%,102%,94.6%,107%
CC(C)C[C@H](NC(=O)CNC(=O)c1cc(Cl)ccc1Cl)B1OC(=O)CC(CC(=O)O)(C(=O)O)O1 (some centres undefined) [Ixazomib Citrate (MLN9708)],2.32% and 2.83%,4.01%,0.72%,2.45%,0.35%,0.36%,0.42%,1.49%
C[C@@H]1CC[C@@]2(OC1)O[C@H]1C[C@H]3[C@@H]4CC=C5C[C@@H](O[C@@H]6O[C@H](CO)[C@@H](O[C@@H]7O[C@@H](CO)[C@H](O)[C@H]7O)[C@H](O)[C@H]6O[C@@H]6O[C@@H](C)[C@H](O)[C@@H](O)[C@H]6O)CC[C@]5(C)[C@H]4CC[C@]3(C)[C@H]1[C@@H]2C [Polyphyllin I],0.33%,0.31%,0.37%,0.67%,0.32%,0.29%,0.21%,0.36%
CN1CCN(Cc2ccc(NC(=O)Cc3ccc(Oc4cc(NC(=O)C5CC5)ncn4)cc3)cc2C(F)(F)F)CC1,30.9% and 36.5%,23.8%,4.48%,2.16%,1.39%,0.45%,1%,5.81%
OCCn1cc(-c2cnc3nnn(Cc4ccc5ncccc5c4)c3n2)cn1,96.9% and 99.3%,104%,105%,102%,99.4%,100%,97.9%,97.9%
COC(=O)N[C@H](C(=O)N1CCC[C@H]1c1ncc(-c2ccc(-c3ccc(-c4cnc([C@@H]5CCCN5C(=O)[C@@H](NC(=O)OC)C(C)C)[nH]4)cc3)cc2)[nH]1)C(C)C,93.2% and 92%,89.7%,72.4%,83.9%,78.2%,88.5%,84.6%,84.3%
CCCOC(=O)c1cc(O)c(O)c(O)c1 [Propyl gallate],96.2% and 91%,94.7%,81.8%,99.1%,97.6%,106%,98.2%,97.5%
Cc1cc(NC(=O)c2cccc(NC(=O)/C=C/CN(C)C)c2)ccc1Nc1nccc(-c2cccnc2)n1,59.8% and 60.8%,65.5%,53.1%,50.7%,6.36%,6.17%,17.2%,26.6%
CCN(CC)Cc1ccc2cc(COC(=O)Nc3ccc(C(=O)NO)cc3)ccc2c1 [ITF2357 (Givinostat)],1.36% and 7.22%,1.85%,4.74%,9.63%,0.81%,0.55%,1.72%,3.52%
Clc1ccc2c(N3CCN(CCCN4CCN(c5ccnc6cc(Cl)ccc56)CC4)CC3)ccnc2c1 [Piperaquine phosphate],99.4% and 95%,98.2%,93.8%,103%,85.3%,102%,92.7%,88%
CC(=O)CCC=C(C)CCC=C(C)CCC=C(C)CCC=C(C)C [Teprenone],94.5% and 91.8%,92.9%,80.2%,95.6%,86.8%,96.5%,77.7%,84.9%
C[C@@H](Oc1cc(-n2cnc3ccc(CN4CCN(C)CC4)cc32)sc1C(N)=O)c1ccccc1C(F)(F)F,31.9% and 32.9%,34.1%,35.9%,34.3%,16.8%,7.12%,4.11%,17.1%
